Screens (PubChem BioAssay)
SNCA viab count = GF-AFC viability counterscreen for inhibitors of alpha-synuclein gene (SNCA) expression; HEK-293-SNCA-luc viability, GF-AFC fluorescence, 24 h; AID 1671193, 2021; Potency, µM (highest dose often 57.1 µM), for the others: at the highest dose activity change, negative = cytotoxicity, actives largely listed as cytotoxic; hit rate 0.12% among 150,000;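 also: potency is read from the fitted curve at half-maximal effect; 0% = DMSO-treated cells and -100% = medium-only wells without cells; nearly all actives have a fitted effect of over 30% in size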
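Cytotoxicity counterscreen: after 24 h compound treatment of genome-edited SNCA-luciferase HEK-293 cells, live-cell protease substrate GF-AFC read by fluorescence after 30 min; activity scaled between DMSO (0%) and medium-only (-100%), curves Hill-fitted.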
SNCA expr inh = Primary qHTS assay for inhibitors of alpha-synuclein gene (SNCA) expression; HEK-293 SNCA-luciferase knock-in, luminescence, 24 h; Potency, µM (highest dose often 57.2 µM), for inactives: at the highest dose activity change, negative = inhibition, most hits filed as inhibitors; hit rate 0.17% among 140,000; AID 1671194, 2021;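 also: potency is read from the fitted curve at half-maximal effect; plate controls were DMSO cells for no effect and cell-free wells for full effect; nearly all actives have a fitted effect of over 45% in size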
KDM5B inhibitor = Primary screen for KDM5B Histone Demethylases FDH-coupled qHTS; Lysine-specific demethylase 5B (Homo sapiens), Q9UGL1; AID 1347165, 2019; hit rate 2.6% among 220,000; Potency, µM (doses to about 57.7 µM), actives largely listed as inhibitors; KDM5B demethylase, FDH-coupled NADH fluorescence (FDH is formaldehyde dehydrogenase); also: potency is read from the fitted curve at half-maximal effect; 0% is about no effect; nearly all actives have a fitted effect of over 70% in size
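Coupled FDH/NAD⁺ fluorescence readout. KDM5BΔAP 200 nM final; compound titration, 10 min RT preincubation; substrate mix 12.5 µM H3K4me3, 25 µM 2-OG, 50 µM Fe(II), 100 µM ascorbate, 0.25 mM NAD⁺, 0.25 U/mL FDH; ΔRFU over 30 min.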
IP6K1 inhibitor = Primary qHTS assay for small molecule inhibitors of Inositol hexaphosphate kinase 1 (IP6K1); Inositol hexakisphosphate kinase 1 (Homo sapiens), Q92551; IP6K1 kinase, ADP-Glo luminescence, 2 h; hits give low values; activity change, % (series mostly up to about 58 µM); hit rate 0.81% among 140,000; in the data active = activity change below about -25%; also: % is scaled to controls: 0 for no effect and ±100 for the full control effect
Target sequence (Q92551 whole entry, looked up): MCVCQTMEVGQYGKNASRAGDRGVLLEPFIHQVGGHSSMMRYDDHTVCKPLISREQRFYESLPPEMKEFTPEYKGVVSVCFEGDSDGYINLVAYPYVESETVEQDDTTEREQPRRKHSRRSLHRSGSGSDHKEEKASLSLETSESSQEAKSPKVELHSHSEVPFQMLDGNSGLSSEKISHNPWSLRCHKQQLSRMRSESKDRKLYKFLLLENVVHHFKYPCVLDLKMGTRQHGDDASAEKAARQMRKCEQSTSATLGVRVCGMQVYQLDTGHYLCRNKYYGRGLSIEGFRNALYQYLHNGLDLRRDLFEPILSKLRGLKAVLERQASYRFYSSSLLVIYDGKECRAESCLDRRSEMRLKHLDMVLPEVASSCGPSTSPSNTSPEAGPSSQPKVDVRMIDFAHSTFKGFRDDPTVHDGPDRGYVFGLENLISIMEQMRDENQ
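ADP-Glo luminescence measures ADP made by human IP6K1 during a 2 h RT reaction with ATP/IP6 (mix at 1.3 mM/130 uM); top library doses 57.5 and 19.1 uM final.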
Numbers without * were called inactive; i = inactive; u = inconclusive; x = no result given; [ ] = remark or other dose. Only some compounds are listed: those with a hit (about 3% of all), similar ones and a draw of the others. Unless noted, calls follow the shape of the dose curve; as a rule, active = well fitted curve in the direction sought with a large enough effect; inconclusive = small, poorly fitted or top-dose-only effect, or another doubt; inactive = no such curve, though single readings can be large; an effect the other way counts as inactive or inconclusive.

SMILES	SNCA viab count	SNCA expr inh	KDM5B inhibitor	IP6K1 inhibitor
COc1ccc(-c2cc3c(cn2)CN(Cc2cccnc2)CCN3)cc1OC	2%[87.6 µM]	46%[87.6 µM]	u	-18
Cc1cc(C)c(CNC(=O)c2nc(-c3cnn(C)c3)cc3c2ccn3C)c(=O)[nH]1	4%[87.6 µM]	4%[87.6 µM]	22µM*	4
COc1ccc([C@H]2C[C@@H](O)[C@@H](O)[C@@H]2NCc2cn(C)c3ccccc23)cc1	u	-15%[87.6 µM]	u	7
Cc1cccc2c1O[C@H]1[C@H](CO)CN([S+](=O)([O-])c3ccccc3)[C@@H]21	x	x	x	5
Cc1nnc2ccc(N3CCC(N[S+](=O)([O-])c4cccs4)CC3)nn12	x	x	x	11
Cc1cccn2c(=O)c(C(=O)NCCc3ccc(Cl)cc3)cnc12	-8%	67%	u	8
CC(NC(=O)COc1ccccc1)C(=O)N1CCN(c2ccccn2)CC1 (stereo unspecified)	0%	5%	22µM*	-1
O=C(Nc1ccc(I)cc1C(F)(F)F)c1cc(Cl)ccc1Cl	x	x	i	x
Cc1ccc(NC(=O)C2(c3ccc4c(c3)OC(F)(F)O4)CC2)nc1-c1cccc(C(=O)O)c1	u	0.076µM*	x	-4
CC(C)NC(=O)C[C@@H]1c2nc(NC(=O)c3ccc(C(C)(C)C)cc3)sc2C[C@@H]2[C@](C)(CO)[C@H](O)CC[C@]21C	-10%	15%	32µM*	-5
Cc1noc(-c2ccc(OC3CN(C(=O)c4cccc5[nH]ccc45)C3)cc2)n1	-17%	61%	28µM*	4
CC(C)c1noc(-c2cccn3c(CNC(=O)c4ccccn4)nnc23)n1	-10%	u	25µM*	14
CCNc1ncc(C(=O)NC2CC(c3nnc(CO)n3CC)C2)cn1 (stereo unspecified)	4%	-1%	25µM*	9
CCc1noc(-c2cccn3c(CNC(=O)c4cc(Cl)ccc4F)nnc23)n1	7%	3%	28µM*	-5
COc1cc(-c2onc(C)c2C(=O)NCCCOC(C)C)cc(OC)c1OC	16%	15%	32µM*	6
COc1cccc(-c2cc(-c3cccnc3)c3cncn3c2)c1OC	4%[87.6 µM]	12%[87.6 µM]	35µM*	3
O=c1[nH]c(C2CCCN(Cc3cccc(-c4ccc(F)cc4F)c3)C2)nc2ccc(F)cc12 (stereo unspecified)	-3%	u	u	18
O=C(CN1Cc2nc(-c3cc4ccccc4o3)ccc2OCC1=O)N1CCCC1	-2%[87.6 µM]	-1%[87.6 µM]	28µM*	-7
CCn1ncc(NC(=O)Cn2ncc3cc(-c4ccc(N(C)C)cc4)ccc32)n1	-4%	-5%	14µM*	10
Cc1cccc(CNC(=O)c2noc(-c3ccc4c(c3)OCO4)n2)c1	5%	76%	u	-3
O=C(c1ncccc1F)N1C[C@@H](COCC2CC2)[C@H](c2ccccn2)C1	-4%	7%	i	6
COc1ccc(NC(=O)c2ccc3c(c2)NC(C)(COc2ccc4[nH]ccc4c2)CO3)cn1 (stereo unspecified)	-9%	-14%	20µM*	-12
COc1ccc(-c2cc3c(=O)n(CCNC(=O)c4ccc(OC)nc4)ccn3n2)cc1	-10%	33%	11µM*	0
CN(Cc1ccccc1)C(=O)c1cc(-c2cccnc2)nc2ccccc12	x	x	i	x
COc1ccccc1-c1cc(NCC2CCOCC2)c2onc(C)c2n1	6%[87.6 µM]	2%[87.6 µM]	i	-2
SMILES	SNCA viab count	SNCA expr inh	KDM5B inhibitor	IP6K1 inhibitor
COc1ccc2c(c1)CCN=C2C[C@H]1CN(C(=O)c2ccccc2)CC[C@H]1CC(=O)O	-2%[87.6 µM]	-18%[87.6 µM]	28µM*	21
O=C(c1nccs1)c1cccnc1N1CCNCC(O)C1 (stereo unspecified)	1%	24%	10µM*	7
COc1cccc(-c2cccc(COc3cnc4c(ccn4CC(=O)O)c3)c2)c1F	1%[87.6 µM]	u	35µM*	-22
CN(Cc1cccc(N2CCN(C(=O)OC(C)(C)C)CC2)c1F)[S+](C)(=O)[O-]	x	x	x	-3
COc1ccc(NC(=O)Cn2nnc(C(=O)Nc3ccc(C)c(F)c3)c2N)cc1Cl	-8%	22%	i	21
CC(=O)Nc1ccc(CC(=O)N2CCc3c(nc4cc(-c5ccccc5)[nH]n4c3=O)C2)cc1	2%	16%	22µM*	23
